In the library only some 7.9% were active in any assay of this set; here they are far more common.
HT1080NT lethal: kills 2HG-producing HT-1080-NT fibrosarcoma cells; HT-1080-NT fibrosarcoma viability, CellTiter-Glo ATP luminescence, 48 h; Potency, µM (highest dose often 46.1 µM), hits mostly cytotoxic; 360,000 compounds, 1.6% hits;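 further: NT is the 2HG producing partner of a matched IDH1 knockdown line; nearly all actives have a fitted effect of over 55% in size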
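Read-out is CellTiter-Glo luminescence after 10 minutes at room temperature, following 48 hours' compound treatment of HT-1080-NT cells (750 cells/well, RPMI, 5% FBS, 37 degrees C).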
MCF10A rereplic: inducers of DNA re-replication in MCF 10A breast cells; AID 624296; Potency, µM (titrated, usually from 46.1 µM), actives largely listed as activators; MCF 10A DNA re-replication, Hoechst nuclear intensity, 48 h; 350,000 compounds, 2.9% hits; further: nearly all actives have a fitted effect of over 50% in size
KB-V1 cytotox: KB-V1 MDR subline cytotoxicity; KB-V1 MDR cells viability, CellTiter-Glo, 72 h; Potency, µM (doses to about 46.1 µM), usual class: cytotoxic; 400,000 compounds, 3.4% hits; further: nearly all actives have a fitted effect of over 60% in size
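Potencies derive from concentration-effect curves fitted to normalized luminescence (CellTiter-Glo) of KB-V1 cells treated for 72 h at 37 degrees C in phenol-red-free DMEM containing 10% FBS.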
KB-3-1 cytotox: KB-3-1 parental cell cytotoxicity | KB-3-1 viability, CellTiter-Glo ATP luminescence, 72 h | AID 1347075 | 400,000 compounds, 1.4% hits | Potency, µM (titrated, usually from 46.1 µM), hits mostly cytotoxic; further: nearly all actives have a fitted effect of over 60% in size
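Parental KB-3-1 adenocarcinoma cells in phenol-red-free DMEM with 10% FBS were pin-treated with compounds at several concentrations, incubated 72 h at 37 °C, and viability read by CellTiter-Glo luminescence; concentration-effect curves were fitted after normalization.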
HT1080 IDH1KD tx: toxicity to HT-1080 IDH1 knockdown cells (counter line); HT-1080 IDH1 knockdown viability, ATP luminescence, 48 h; Potency, µM (top dose mostly 46.1 µM), most hits filed as cytotoxic; 360,000 compounds, 2% hits; AID 686971
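% activity derives from luminescence (CellTiter-Glo), normalised to DMSO and no-cell wells. HT-1080-IDH1KD cells, 750/well, had 48 h compound exposure at 37 °C.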
SW480 rerep: induces DNA re-replication in SW480 colon adenocarcinoma cells. SW480 DNA re-replication, Hoechst DNA content imaging, 48 h. Potency, µM (titrated, usually from 46.1 µM), usual class: activators. 340,000 compounds, 1.8% hits. AID 624297; further: nearly all actives have a fitted effect of over 55% in size
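Hoechst fluorescence of nuclei (405 nm excitation, 500-530 nm emission) measured by plate-scanning imager after 48 hr compound exposure at 37 C; re-replication scored as increased number of nuclei with elevated intensity.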
Of the large screens only hits and unclear results are named; the others gave an inactive call. The call rests on the fitted dose curve; in most records, active means well fitted curve in the direction sought with a large enough effect; inconclusive means small, poorly fitted or top-dose-only effect, or another doubt; inactive means no such curve, though single readings can be large; an effect the other way counts as inactive or inconclusive.

O=C1C(Nc2ccc(O)cc2)=C/C(=N/S(=O)(=O)c2cccs2)c2ccccc21	HT1080NT lethal 2.3µM, MCF10A rereplic inconclusive, KB-V1 cytotox 13µM, KB-3-1 cytotox 3.3µM, HT1080 IDH1KD tx 1.5µM, SW480 rerep 5.2µM
O=C(NCc1ccncc1)C(=O)NCC(c1ccco1)N1CCN(c2ccc(F)cc2)CC1 (stereo not given)	KB-V1 cytotox 2.6µM, KB-3-1 cytotox inconclusive
Cc1cc(C(=O)CSc2nnc(-c3cccs3)n2Cc2ccccc2)c(C)n1C	none
CCn1c(C)nc2cc(C(=O)N/N=C/c3ccc(O)c(O)c3O)ccc21	none
COC(=O)[C@H](Cc1c[nH]c2ccccc12)NCc1cccc(B(O)O)c1	SW480 rerep 4.61µM
COc1cc(/C=C(\C#N)c2nnc(N3CCOCC3)n2-c2ccccc2)ccc1O	SW480 rerep 6.5µM
Cc1[nH]n(-c2ccccc2)c(=O)c1C(c1ccc(O)c([N+](=O)[O-])c1)c1c(C)[nH]n(-c2ccccc2)c1=O	none
Cc1ccc2nc(-c3ccc(NC(=O)CN4CCN(c5ccccn5)CC4)cc3)sc2c1	MCF10A rereplic 13µM, SW480 rerep inconclusive
CC(C)CN1CCN(Cc2cc(F)ccc2-n2cccn2)CC1CCO (stereo not given)	none
CS(=O)(=O)N(CC(=O)NCCSCc1c(F)cccc1Cl)c1ccc2c(c1)OCO2	KB-V1 cytotox inconclusive
CN(C)c1ccc(/C=N/NC(=O)C2COc3ccccc3O2)o1 (stereo not given)	HT1080NT lethal inconclusive
O=C(NCc1cccnc1)c1cccc(S(=O)(=O)Nc2ccc(F)cc2)c1	none
O=C(c1ccc(C(F)(F)F)cc1)N1CCN(c2ccc(N3CCOCC3)nn2)CC1	KB-V1 cytotox 16.4µM
Cc1noc(/C=C/N(C)C)c1S(=O)(=O)N1CCc2ccccc21	MCF10A rereplic 18µM, HT1080 IDH1KD tx inconclusive
COc1ccc(NC(=O)NC2(C)CCS(=O)(=O)C2)cc1 (stereo not given)	none
COc1cccc(/C=N/NC(=S)NC2CC3CC2C2C=CCC32)c1O (stereo not given)	MCF10A rereplic inconclusive
Cc1ccc(N(CC(=O)NCC2CCCO2)C(=O)CCC(=O)Nc2ccccn2)cc1C (stereo not given)	none
Cc1cc(C)c(S(=O)(=O)/N=C2\C=CC(=O)C(Cl)=C2)c(C)c1	MCF10A rereplic 13µM
Cc1cccc(OCC(=O)OC(C)CN2CCCCC2)c1 (stereo not given)	MCF10A rereplic inconclusive
Cc1c(CN(C)Cc2cn(C)nc2-c2ccccc2F)[nH]c2ccccc12	HT1080NT lethal inconclusive, MCF10A rereplic 18.4µM, HT1080 IDH1KD tx inconclusive, SW480 rerep inconclusive
Cc1cc(C)c2c(=N)c3ccccc3n(CCCCCCCCn3c4ccccc4c(=N)c4c(C)cc(C)nc43)c2n1	MCF10A rereplic inconclusive, KB-3-1 cytotox inconclusive, HT1080 IDH1KD tx inconclusive, SW480 rerep 23µM
COc1cc2c(cc1OC)C(COc1ccc(F)cc1)N(C(=O)C(C)C)CC2 (stereo not given)	KB-V1 cytotox inconclusive (no result: HT1080NT lethal, MCF10A rereplic, HT1080 IDH1KD tx, SW480 rerep)
O=[N+]([O-])c1cc(C(F)(F)F)ccc1NCCOc1ccccc1	none
Cc1nnc(N(C)C(=O)c2ccncc2)s1	MCF10A rereplic inconclusive, KB-V1 cytotox inconclusive
CCOC(=O)C1CCN(C(=O)CSc2ccc(Br)cc2)CC1	none
C=CCOc1ccccc1C(=O)/C=C1/C(=O)Nc2ccccc21	HT1080NT lethal inconclusive, MCF10A rereplic 3.7µM, KB-3-1 cytotox inconclusive, HT1080 IDH1KD tx inconclusive, SW480 rerep inconclusive
Cc1ccc(C(=O)N/N=C/c2ccc([N+](=O)[O-])s2)cc1	HT1080NT lethal inconclusive, KB-V1 cytotox inconclusive, HT1080 IDH1KD tx inconclusive, SW480 rerep inconclusive
Cc1cccc(NC2=NC(C)(C)N=C(N)N2)c1	HT1080NT lethal 0.33µM, KB-3-1 cytotox 1.6µM, HT1080 IDH1KD tx 0.16µM
COc1ccccc1N(CC(=O)NCC1CCCO1)C(=O)CNS(=O)(=O)c1ccc(C)cc1 (stereo not given)	none
CC1CCCN(S(=O)(=O)c2ccc(S(=O)(=O)NC(C)c3cccs3)cc2)C1 (stereo not given)	KB-V1 cytotox 16.4µM
COc1ccccc1C(=O)NCC(=O)N1CC=C(c2ccccc2)CC1	KB-V1 cytotox 16.4µM, KB-3-1 cytotox inconclusive
Cc1cccc(S(=O)(=O)c2c(N)n(-c3ccccc3)c3nc4ccccc4nc23)c1	KB-V1 cytotox 2.9µM
COC(=O)c1c(-c2ccc(Br)cc2)noc1N	HT1080NT lethal inconclusive, MCF10A rereplic inconclusive, KB-3-1 cytotox inconclusive, HT1080 IDH1KD tx inconclusive, SW480 rerep inconclusive
C/C(=N\NC(=O)c1c(C)nc2ccccn12)c1ccc(C(C)(C)C)cc1	MCF10A rereplic 18.4µM, KB-V1 cytotox inconclusive, SW480 rerep inconclusive
NC(=O)c1cccc(-c2ccnc3c2CC(C(=O)NCc2cccc(Cl)c2)O3)c1 (stereo not given)	HT1080NT lethal inconclusive, KB-3-1 cytotox inconclusive, HT1080 IDH1KD tx 9.2µM (no result: MCF10A rereplic, SW480 rerep)
O=C(Nc1ccc(N2CCCCC2)c(Cl)c1)c1ccc2c(c1)OCCO2	HT1080NT lethal inconclusive, MCF10A rereplic inconclusive, KB-V1 cytotox inconclusive, KB-3-1 cytotox 16µM, HT1080 IDH1KD tx inconclusive
Cc1ccc(-c2nc3ccccc3o2)cc1NC(=S)NC(=O)c1cc2ccccc2o1	HT1080NT lethal inconclusive, KB-3-1 cytotox 8.2µM, HT1080 IDH1KD tx inconclusive, SW480 rerep inconclusive
Cc1ccc(Cn2ccsc2=NC(=O)COC(=O)c2ccc(NC(=O)CC#N)cc2)cc1	KB-3-1 cytotox inconclusive
COc1ccc(CNS(=O)(=O)CCNC(=O)c2ccccc2)cc1	none
Cc1ccc(F)c(S(=O)(=O)NC(=O)C2(C)CCN2C(=O)COc2ccc(Cl)cc2)c1 (stereo not given)	HT1080NT lethal inconclusive (no result: MCF10A rereplic, SW480 rerep)
CC(Oc1ccc(F)cc1)C(=O)Nc1nc(-c2ccccn2)cs1 (stereo not given)	HT1080NT lethal inconclusive, MCF10A rereplic 3.3µM, KB-3-1 cytotox inconclusive, HT1080 IDH1KD tx inconclusive
Cc1cccc(Nc2nc(N)nc(CSc3nccc(C)n3)n2)c1	none
COc1cc2c(cc1NS(=O)(=O)c1cccc(C#N)c1)n(C)c(=O)n2C	KB-3-1 cytotox inconclusive (no result: HT1080NT lethal, MCF10A rereplic, HT1080 IDH1KD tx, SW480 rerep)
COc1ccc(C2C(C(=O)Nc3cc(OC)c(OC)c(OC)c3)c3ccccc3C(=O)N2C)cc1OC (stereo not given)	none
Cc1cc(=O)[nH]c(SCC(=O)Nc2ccnc3ccccc23)n1	none
COc1ccccc1NC(=O)C1CCCN(C(=O)NCc2ccccc2)C1 (stereo not given)	none

From PubChem
